Bioassay records from PubChem BioAssay.
USP2a inh = inhibitors of human ubiquitin-specific protease USP2a. USP2a enzymatic assay, qHTS inhibition. actives 0.1% (n = 60,000). O75604. Potency, µM (titrated, usually from 38.3 µM), usual class: inhibitors; note: nearly all actives have a fitted effect of over 60% in size
Target sequence (O75604 whole entry, looked up): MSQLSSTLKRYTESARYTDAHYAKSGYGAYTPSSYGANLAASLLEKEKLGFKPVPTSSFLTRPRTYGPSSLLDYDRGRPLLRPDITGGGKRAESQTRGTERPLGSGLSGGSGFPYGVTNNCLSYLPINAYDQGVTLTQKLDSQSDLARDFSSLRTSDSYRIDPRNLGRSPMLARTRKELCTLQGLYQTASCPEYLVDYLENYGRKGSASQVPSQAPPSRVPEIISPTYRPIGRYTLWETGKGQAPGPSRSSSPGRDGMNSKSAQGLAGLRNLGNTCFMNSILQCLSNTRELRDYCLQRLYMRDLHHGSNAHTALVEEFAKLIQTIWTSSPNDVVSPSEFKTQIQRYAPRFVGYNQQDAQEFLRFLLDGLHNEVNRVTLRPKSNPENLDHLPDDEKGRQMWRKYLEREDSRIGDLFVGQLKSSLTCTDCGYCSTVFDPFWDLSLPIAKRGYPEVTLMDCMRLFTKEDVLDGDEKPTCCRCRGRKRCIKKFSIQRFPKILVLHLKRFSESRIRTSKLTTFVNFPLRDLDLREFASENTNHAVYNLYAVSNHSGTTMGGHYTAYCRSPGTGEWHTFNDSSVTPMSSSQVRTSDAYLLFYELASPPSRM
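USP2 core (20 nM final) was preincubated with compound for 30 min at RT in 20 mM Tris-HCl pH 8.0, 2 mM CaCl2, 2 mM beta-mercaptoethanol; Ub-PLA2 (20 nM) plus NBD C6-HPC (20 uM) then added, fluorescence read after 2.5 h.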
ALOX15 inhib = inhibitors of human 15-lipoxygenase (ALOX15); P16050; purified 15hLO-1, xylenol orange hydroperoxide absorbance; Potency, µM (series often up to 57.1 µM), most hits filed as inhibitors; actives 1.4% (n = 74,000); AID 887; note: nearly all actives have a fitted effect of over 55% in size
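Inhibition is scored from a chromogenic endpoint. After 15 min enzyme-compound contact, arachidonic acid (50 uM final) reacts 6 min with 40 nM 15hLO-1 at room temperature, then Fe-XO reagent is added for 30 min and absorbance ratio recorded.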
Tau filament bind = binds recombinant human tau filaments; P10636; recombinant tau filaments, thioflavin S fluorescence, 15 h; filaments grown with octadecylsulfate alongside compound; Potency, µM (highest dose often 57.1 µM); actives 2% (n = 71,000);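 note: actives lower thioflavin S fluorescence by blocking filaments or displacing dye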
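Recombinant tau protein (human, 1 uM final) plus 30 uM ODS in HEPES pH 7.4 with NaCl, DTT and thioflavine S. Compound present from the start; fluorescence at 510 nm after 15 h, 37 C.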
Hsp90 Hop PPI = changes Hsp90-Hop TPR2A binding signal, up or down. AlphaScreen TPR2A-His6 binding biotin-Hsp90 C-terminal peptide. Potency, µM (titrated, usually from 57 µM). actives 0.44% (n = 71,000); active = well fitted curve in either direction with a large enough effect; inconclusive = small, poorly fitted or top-dose-only effect, or another doubt
Each line names hits and unclear results; the compound was inactive in the other large screens; ! = repeats disagree. Shown are actives, neighbours in structure and some others; about 3.2% of the full set was active somewhere. Unless noted, calls come from the whole dose curve; as a rule, active = well fitted curve in the direction sought with a large enough effect; inconclusive = small, poorly fitted or top-dose-only effect, or another doubt; inactive = no such curve, though single readings can be large; an effect the other way counts as inactive or inconclusive.

CCCCC(=O)N(CCOC)c1nnc(-c2ccc(OC)cc2)s1	USP2a inh 2µM
Cc1ccc2c(c1[N+](=O)[O-])C(=O)c1ccccc1C2=O	none (no result: USP2a inh)
CCN(CC)c1ccc(C(=O)Nc2cccc(F)c2)cc1	none
CC1(C)Cc2c(C#N)c(N3CCCC3)nc(-c3ccco3)c2CO1	Hsp90 Hop PPI 25µM (no result: USP2a inh)
C/C=C/OC(=O)NC(c1ccccc1)[C@@]1(C(=O)OC)CCCC1=O (some centres not stated)	none (no result: USP2a inh, Tau filament bind, Hsp90 Hop PPI)
O=C1c2ccccc2-c2cc([N+](=O)[O-])c([N+](=O)[O-])cc21	Tau filament bind 4µM (no result: USP2a inh)
CCOc1ccc2c(ccc(/C=C\c3cc(C)c4cccnc4c3O)[n+]2C)c1	Tau filament bind 0.63µM, Hsp90 Hop PPI inconclusive (no result: USP2a inh)
Nc1c(N2CCOCC2)cc(Cl)c2nonc12	Tau filament bind inconclusive
COc1ccc(NC(=O)N2CC[C@@]3(CCCN(C(C)=O)C3)C2)cc1	USP2a inh 10µM
Cc1cc(S(=O)(=O)Nc2ccccc2C)ccc1F	none
O=C(NCCO[N+](=O)[O-])c1cccnc1	ALOX15 inhib inconclusive, Tau filament bind inconclusive (no result: USP2a inh)
O=C1CN(CC(=O)N2CCCCC2)c2ccccc2O1	ALOX15 inhib inconclusive, Tau filament bind 32µM
CNc1oc(Cc2cccc3ccccc23)nc1C#N	none
CC1=C(/C=C/C(C)=C/C=C/C(C)=C/CO)C(C)(C)CCC1	ALOX15 inhib inconclusive, Tau filament bind 32µM
N#Cc1c(N)nc(SCC(=O)OCc2ccccc2)c(C#N)c1-c1ccco1	ALOX15 inhib 16µM
O=[N+]([O-])c1cccc(Cl)c1	none (no result: USP2a inh)
O=C(NCCc1ccccc1)c1ccccc1NS(=O)(=O)N1CCCC1	Hsp90 Hop PPI inconclusive
Cc1oc(/N=C/c2cccc3ccccc23)c(C#N)c1C	ALOX15 inhib inconclusive, Tau filament bind 0.79µM
CC1(C)OC2CC3C4CC(F)C5=CC(=O)CC[C@@]5(C)C4C(O)C[C@@]3(C)[C@]2(C(=O)CO)O1 (some centres not stated)	none (no result: Tau filament bind, Hsp90 Hop PPI)
CN1CCN(c2nc(-c3ccc(N(C)C)cc3)nc3ccccc23)CC1	Tau filament bind 13µM, Hsp90 Hop PPI inconclusive
CC1CCC/C(=C\Nc2ccccc2C(=O)O)C1=O (configuration not stated)	none
N#Cc1cc2nc(O)c(O)nc2cc1[N+](=O)[O-]	ALOX15 inhib inconclusive, Tau filament bind 40µM!
COC(=O)C1=C(NC(=O)c2ccc(C)c(C)c2)CCS1	none
CCN(CC)c1ccc(NC(=O)c2cncc(Br)c2)cc1	Tau filament bind 20µM
O=C(CSc1nnnn1-c1ccccc1)CC(=O)Nc1ccc(Cl)cc1	Tau filament bind inconclusive
O=C(NCCCN1CCOCC1)c1ccc(Cc2nc3ccccc3[nH]2)cc1	none (no result: USP2a inh, Tau filament bind, Hsp90 Hop PPI)
CCN(CC)C(=O)c1cc2sc3ccccc3c2s1	ALOX15 inhib 25µM
CC1=C(\C=C/C(C)=C/C=C\C(C)=C\CO)C(C)(C)CCC1	Tau filament bind inconclusive (no result: USP2a inh, ALOX15 inhib)
C[C@H]1C[C@@H]2[C@H]3CCC4=CC(=O)C=C[C@@]4(C)[C@]3(Cl)[C@@H](Cl)C[C@]2(C)[C@]1(O)C(=O)COP(=O)(O)O	none (no result: USP2a inh, ALOX15 inhib)
COc1ccc2[nH]c3c(=O)n(CCCCC(=O)NCCN4CCCC4)c(=S)[nH]c3c2c1	ALOX15 inhib 10µM
O=c1ccc2cc3c([nH]c4ccc(Br)cc43)oc-2c1O	ALOX15 inhib 25µM, Tau filament bind 13µM
CC1CCC/C(=C\Nc2ccc3c(c2)OCO3)C1=O (configuration not stated)	Tau filament bind 25µM
COc1ccc(-c2nc3cnc(N(C)C)nc3n(CCc3ccccc3)c2=O)cc1	Hsp90 Hop PPI 0.63µM
CCCCCCOC(=O)C(C#N)c1nc2ccccc2nc1N1CCN(CC)CC1 (configuration not stated)	Tau filament bind 1µM
FC(F)(F)c1ccccc1-c1nccc(-n2ccnc2)n1	ALOX15 inhib inconclusive
CCc1cc(C(=O)Cc2ccc(F)cc2)c(O)cc1O	ALOX15 inhib inconclusive
ClC1=C(Cl)C(Cl)(Cl)C(Cl)=C1Cl	none (no result: USP2a inh)
CCCCC(CC)COCCCN (configuration not stated)	none (no result: USP2a inh)
CCCCC[C@H](CC(=O)NO)C(=O)N[C@@H](C(=O)N1CCC[C@H]1CO)C(C)C	Hsp90 Hop PPI inconclusive
O=C1CN(CC(=O)N2CCOCC2)c2ccccc2O1	Tau filament bind inconclusive
CN(Cc1ccco1)c1nc(-c2ccccc2C(F)(F)F)nc2ccccc12	ALOX15 inhib 16µM
CCCCCCSC1=C(C#N)C(c2ccc(O)cc2)CC(=O)N1 (configuration not stated)	ALOX15 inhib 20µM
COc1cc(S(=O)(=O)Nc2ccccc2C)ccc1Cl	Tau filament bind 13µM
COc1ccccc1N1CCN(C[C@@H](O)COc2cccc3ccccc23)CC1	ALOX15 inhib inconclusive, Tau filament bind inconclusive
Cc1cc(Nc2ccc(Br)cc2F)n2nc(C)nc2n1	none (no result: USP2a inh)
CC1Cc2ccccc2N1C(=O)c1cnsn1 (configuration not stated)	ALOX15 inhib 4µM, Hsp90 Hop PPI inconclusive
Cc1c(Cc2ccccc2)sc(N)c1C(N)=O	ALOX15 inhib inconclusive, Tau filament bind 16µM
CN(C)CCCN=C(N)N	none (no result: USP2a inh)
CCOC(=O)c1cnc(-n2nc(C)cc2C)nc1Nc1ccc(N(C)C)cc1	Tau filament bind 13µM
COc1cc(C2C(C#N)=C(N)Oc3cc(O)ccc32)cc2c1OCO2 (configuration not stated)	none (no result: USP2a inh)
COCCn1c(=O)c(CCc2ccccc2)nc2cnc(N(C)C)nc21	none
Clc1ccc(Sc2oc(/C=N/n3cnnc3)cc2Br)cc1	Tau filament bind 5µM
O=C1C2[C@@H](c3ccccc3)N[C@@H](c3ccccc3)C1[C@H](c1ccccc1)N[C@H]2c1ccccc1	none (no result: USP2a inh)
O=c1c(-c2ccccc2)nc2cnc(N3CCOCC3)nc2n1CCc1ccccc1	Hsp90 Hop PPI 5µM
Cc1nc2cnc(N3CCOCC3)nc2n(CCc2ccccc2)c1=O	none
Cc1cc(C)nc(Nc2nc(=O)c3ccccc3s2)n1	ALOX15 inhib 7.9µM
COC(=O)c1cc(CSc2nnc(-c3ccccc3)c(-c3ccccc3)n2)oc1C	Tau filament bind 16µM
Nc1ccc(-c2n[nH]c(=O)c3ccccc23)cc1N	ALOX15 inhib inconclusive, Tau filament bind 16µM
c1coc(C2Nc3cccc4cccc(c34)N2)c1	USP2a inh inconclusive, ALOX15 inhib 1.6µM, Tau filament bind 6.3µM
CCCCOn1c(C)c(C(=O)OCC)c2c3nonc3ccc21	USP2a inh inconclusive, Hsp90 Hop PPI 32µM
